Measurements reported in PubChem BioAssay (NCATS).
Records with an inconclusive call do not appear. A call without a number means that no potency is given here. Calls of active or inactive are those of the source. Unless noted, calls come from the whole dose curve; as a rule, active = well fitted curve in the direction sought with a large enough effect; inconclusive = small, poorly fitted or top-dose-only effect, or another doubt; inactive = no such curve, though single readings can be large; an effect the other way counts as inactive or inconclusive.

What was measured:
[1] = molecular target: Guanine nucleotide-binding protein G(i) subunit alpha-1 (Homo sapiens) (UniProt P63096); test: qHTS Assay for Inhibitors of RGS12 GoLoco Motif Activity (Green Fluorophore) (AID 879);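 note: negative values mean loss of peptide binding seen as reduced polarization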
In short: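 Fluorescence polarization assay: 50 nM Gαi1 with 10 nM FITC-labeled RGS12 GoLoco peptide in 10 mM Tris pH 7.5, 150 mM NaCl, 0.1 mM GDP, 0.05% NP40, 10 min at room temperature with compound.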

[2] = qHTS Assay for Identification of Small Molecule Agonists for Thrombopoietin (TPO) Signaling Pathway (AID 917)
In short: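 Murine Ba/F3 cells stably expressing human TPO receptor and a Glycoprotein IIb promoter–luciferase reporter were IL-3-starved overnight, then treated with compounds plus TPO (26 pM final, its EC50) for 24 hrs at 37 C; luminescence was read.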

[3] = molecular target: Pyruvate kinase (Leishmania mexicana) (UniProt Q27686); test: qHTS Validation Assay for Inhibitors of Leishmania Mexicana Pyruvate Kinase (AID 945)
In short: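 qHTS eight-point titrations against 0.2 nM LmPYK (E451W) in imidazole buffer pH 7.2 with 0.5 mM PEP, 0.1 mM ADP; 1 h, room temperature. Readout: PKLight luminescence, normalized to neutral DMSO wells.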

[4] = molecular target: Pyruvate kinase PKM (Homo sapiens) (UniProt P14618); test: qHTS Assay for Activators of Human Muscle Pyruvate Kinase (AID 954; active = well fitted curve in the direction sought with a large enough effect, not every such curve was filed as active)
In short: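 Human PKM2 activity is measured as ATP generation, detected by luciferase-coupled luminescence. The enzyme (0.1 nM) acts on 0.5 mM PEP and 0.1 mM ADP for 1 h at ambient temperature; data are normalized to uninhibited and full-inhibition wells.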

[5] = molecular target: Alpha-galactosidase A (Homo sapiens) (UniProt P06280); test: Counterscreen for Glucocerebrosidase Inhibitors: qHTS Assay for Human alpha-Galactosidase at pH 4.5 (AID 992)
In short: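 Quantitative HTS: compounds tested from 0.7 nM up to 77 uM against 2 nM enzyme with 80 uM 4-MU alpha-D-galactopyranoside. The 20 min room-temperature reaction is stopped with 1M NaOH/1M glycine, pH 10.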

[6] = molecular target: alpha-glucosidase (Oryza sativa, rice) (UniProt Q653V4); test: Counterscreen for Glucocerebrosidase Inhibitors: qHTS Assay for Rice alpha-Glucosidase at pH 5.0 (AID 997)
In short: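 Rice alpha-glucosidase (4 nM final) with 400 uM 4-methylumbelliferyl-alpha-D-glucopyranoside in citrate buffer pH 5.0, 20 min at room temperature, stopped at pH 10; fluorescence 365/440 nm, compounds 0.7 nM–77 uM, AC50 from Hill fits.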

[7] = S16 Schwann cell PMP22 intronic element firefly luciferase assay (AID 624032); note: nearly all actives have a fitted effect of over 30% in size; note: potency is the fitted concentration of half-maximal effect
In short: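 Rat S16 Schwann cells stably carrying a PMP22 intronic element-driven Fluc reporter were seeded overnight, then exposed to compounds for 24 h at 37 °C. Luminescence was normalized to PTC124 (positive control) and DMSO (0% activity).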

[8] = S16 Schwann cell PMP22 intronic element beta-lactamase assay (AID 624044; calls by dose curve; note: nearly all actives have a fitted effect of over 15% in size)
In short: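 Rat S16 Schwann cells with beta-Lac driven by a PMP22 intronic element, compound-treated 24 h at 37 °C. LiveBLAzer FRET B/G read: 460 nm normalized to potassium clavulanate vs DMSO; 535 nm FRET as viability; concentration-effect curves classified.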

CP192 = test: qHTS profiling for inhibitors of Plasmodium falciparum proliferation (AID 504749); note: nearly all actives have a fitted effect of over 60% in size; note: potency is the fitted concentration of half-maximal effect; conditions: P. falciparum in erythrocytes, SYBR Green DNA, 72 h; series mostly up to 28.7 µM
In short: (§1)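 P. falciparum-infected erythrocytes (0.3% parasitemia, 2.5% hematocrit final) were exposed to compounds for 72 h at 37 C in 5% CO2, then lysed with SYBR Green buffer overnight at room temperature; parasite DNA fluorescence was normalized to artemisinin and DMSO controls.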

CP194 = test: as above; conditions: P. falciparum in erythrocytes, SYBR Green DNA, 72 h; series mostly up to 12.8 µM
In short: as §1

CP215 = test: as above; conditions: P. falciparum in erythrocytes, SYBR Green DNA, 72 h; series mostly up to 28.7 µM
In short: as §1

CP260 = test: as above; conditions: P. falciparum in erythrocytes, SYBR Green DNA, 72 h; series mostly up to 12.8 µM
In short: as §1

CP266 = test: as above; conditions: P. falciparum in erythrocytes, SYBR Green DNA, 72 h; series mostly up to 28.7 µM
In short: as §1

CP297 = test: as above; conditions: P. falciparum in erythrocytes, SYBR Green DNA, 72 h; series mostly up to 12.8 µM
In short: as §1

CP315 = test: as above; conditions: P. falciparum in erythrocytes, SYBR Green DNA, 72 h; series mostly up to 12.8 µM
In short: as §1

DIV14 = test: as above; conditions: P. falciparum in erythrocytes, SYBR Green DNA, 72 h; series mostly up to 12.8 µM
In short: as §1

DIV17 = test: as above; conditions: P. falciparum in erythrocytes, SYBR Green DNA, 72 h; series mostly up to 12.8 µM
In short: as §1

GB4 = test: as above; conditions: P. falciparum in erythrocytes, SYBR Green DNA, 72 h; series mostly up to 12.8 µM
In short: as §1

W2 = test: as above; conditions: P. falciparum in erythrocytes, SYBR Green DNA, 72 h; series mostly up to 12.8 µM
In short: as §1

TAB109 = test: as above; conditions: P. falciparum in erythrocytes, SYBR Green DNA, 72 h; series mostly up to 12.8 µM
In short: as §1

Pyruvate kinase (Leishmania mexicana), sequence (Q27686 2-499 E452W): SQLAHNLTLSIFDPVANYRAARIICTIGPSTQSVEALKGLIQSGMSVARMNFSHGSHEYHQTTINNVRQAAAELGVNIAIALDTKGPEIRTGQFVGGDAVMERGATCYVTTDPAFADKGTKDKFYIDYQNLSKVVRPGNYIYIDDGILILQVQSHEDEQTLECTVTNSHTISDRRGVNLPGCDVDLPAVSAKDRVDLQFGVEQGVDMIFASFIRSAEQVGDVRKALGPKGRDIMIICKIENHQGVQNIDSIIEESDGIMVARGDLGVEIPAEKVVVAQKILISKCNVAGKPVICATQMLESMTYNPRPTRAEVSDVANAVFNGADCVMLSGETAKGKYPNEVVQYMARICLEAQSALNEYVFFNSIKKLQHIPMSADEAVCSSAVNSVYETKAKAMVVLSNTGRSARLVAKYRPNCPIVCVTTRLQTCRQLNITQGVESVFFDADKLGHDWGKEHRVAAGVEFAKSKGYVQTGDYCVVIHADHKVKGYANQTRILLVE
Alpha-galactosidase A (Homo sapiens), sequence (P06280 whole entry, looked up): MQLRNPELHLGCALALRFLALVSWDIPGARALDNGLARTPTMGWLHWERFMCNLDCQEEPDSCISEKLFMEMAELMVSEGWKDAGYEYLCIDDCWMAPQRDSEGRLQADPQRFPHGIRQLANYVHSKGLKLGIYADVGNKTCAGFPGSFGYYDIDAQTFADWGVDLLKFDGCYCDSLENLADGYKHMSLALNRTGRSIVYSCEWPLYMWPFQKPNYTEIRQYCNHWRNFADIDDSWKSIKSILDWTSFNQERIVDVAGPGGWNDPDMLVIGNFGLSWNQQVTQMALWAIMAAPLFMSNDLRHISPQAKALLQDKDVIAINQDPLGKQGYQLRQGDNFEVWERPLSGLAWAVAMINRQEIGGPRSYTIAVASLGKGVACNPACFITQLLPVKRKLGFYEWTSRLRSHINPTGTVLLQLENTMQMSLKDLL
Guanine nucleotide-binding protein G(i) subunit alpha-1 (Homo sapiens), sequence (P63096 whole entry, looked up): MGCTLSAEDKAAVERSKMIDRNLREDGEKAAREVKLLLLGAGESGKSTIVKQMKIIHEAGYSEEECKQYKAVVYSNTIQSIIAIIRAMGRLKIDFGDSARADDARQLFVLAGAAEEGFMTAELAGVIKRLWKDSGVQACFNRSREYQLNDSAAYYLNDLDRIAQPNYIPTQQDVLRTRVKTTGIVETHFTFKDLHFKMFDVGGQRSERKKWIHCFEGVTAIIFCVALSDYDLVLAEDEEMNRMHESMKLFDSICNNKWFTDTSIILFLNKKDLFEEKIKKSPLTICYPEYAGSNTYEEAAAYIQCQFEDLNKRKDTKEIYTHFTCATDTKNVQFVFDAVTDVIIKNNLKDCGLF
Pyruvate kinase PKM (Homo sapiens), sequence (P14618 whole entry, looked up): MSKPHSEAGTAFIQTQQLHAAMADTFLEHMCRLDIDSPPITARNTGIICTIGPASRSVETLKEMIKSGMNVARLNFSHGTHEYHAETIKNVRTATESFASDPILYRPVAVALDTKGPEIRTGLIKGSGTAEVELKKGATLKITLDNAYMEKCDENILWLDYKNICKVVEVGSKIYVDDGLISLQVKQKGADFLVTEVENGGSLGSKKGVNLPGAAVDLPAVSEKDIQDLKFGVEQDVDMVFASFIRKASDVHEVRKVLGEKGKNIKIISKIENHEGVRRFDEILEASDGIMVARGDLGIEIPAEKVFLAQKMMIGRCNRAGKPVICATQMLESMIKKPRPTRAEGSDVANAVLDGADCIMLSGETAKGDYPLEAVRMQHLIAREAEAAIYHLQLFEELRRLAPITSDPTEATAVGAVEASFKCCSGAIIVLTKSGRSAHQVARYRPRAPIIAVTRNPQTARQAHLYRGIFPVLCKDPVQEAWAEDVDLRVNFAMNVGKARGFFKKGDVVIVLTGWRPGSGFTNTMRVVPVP

Structure (SMILES)	Potency [1]	outcome [2]	outcome [3]	outcome [4]	outcome [5]	outcome [6]	Potency [7]	outcome [8]	Potency (CP192)	Potency (CP194)	Potency (CP215)	Potency (CP260)	Potency (CP266)	Potency (CP297)	Potency (CP315)	Potency (DIV14)	Potency (DIV17)	Potency (GB4)	Potency (W2)	Potency (TAB109)
CCn1cc(C(=O)O)c(=O)c2cc(F)c(N3CCN[C@@H](C)C3)c(F)c21	inactive	inactive	inactive	inactive	inactive	inactive	inactive	inactive	inactive	inactive	inactive	inactive	inactive	inactive	inactive	inactive	inactive	inactive	inactive	
CC(C)NC[C@H](O)c1cc(O)cc(O)c1	inactive	inactive	inactive	inactive	inactive	inactive			inactive	inactive	inactive		inactive	inactive	inactive	inactive	inactive	inactive	inactive	inactive
COc1cc(=O)n(C)c2c(OC[C@@H](O)C(C)(C)O)cccc12	inactive	inactive	inactive	inactive	inactive	inactive														
CCCN[C@@H](C)C(=O)Nc1c(C)csc1C(=O)OC								inactive	inactive	inactive	inactive	inactive	inactive	inactive	inactive	inactive	inactive	inactive	inactive	inactive
NC(N)=NC[C@@H]1COC2(CCCCC2)O1							inactive	inactive	inactive	inactive	inactive	inactive	inactive	inactive	inactive	inactive		inactive	inactive	inactive
COc1ccccc1OC[C@H](O)COC(N)=O							inactive	inactive	inactive	inactive	inactive	inactive	inactive	inactive	inactive	inactive	inactive	inactive	inactive	inactive
CN(C)CC[C@@H](c1ccccc1)c1ccccn1	inactive	inactive	inactive	inactive	inactive	inactive														
O=C(O)/C=C\c1ccc(Cn2ccnc2)cc1							inactive	inactive	inactive	inactive	inactive	inactive		inactive	inactive	inactive	inactive	inactive	inactive	inactive
CC1(C)O[C@@H]2C[C@H]3[C@H]4C[C@H](F)C5=CC(=O)C=C[C@@]5(C)[C@@H]4[C@H](O)C[C@]3(C)[C@]2(C(=O)CO)O1							inactive	inactive	inactive	inactive	inactive	inactive	inactive	inactive	inactive	inactive	inactive	inactive	inactive	inactive
C[C@H](NCCc1ccc(O)cc1)[C@@H](O)c1ccc(O)cc1	inactive	inactive	inactive	inactive	inactive	inactive		inactive	inactive	inactive	inactive		inactive	inactive	inactive	inactive	inactive	inactive	inactive	inactive
CC1=C(C(=O)O)N2C(=O)[C@@H](NC(=O)[C@@H](N)c3ccccc3)[C@@H]2SC1	inactive	inactive	inactive	inactive	inactive	inactive														
COc1c(O)cc2c(c1O)[C@@H]1O[C@@H](CO)[C@@H](O)[C@@H](O)[C@@H]1OC2=O							inactive	inactive	inactive	inactive	inactive	inactive	inactive	inactive	inactive	inactive	inactive	inactive	inactive	inactive
CCN(CC)CC#CCOC(=O)[C@@](O)(c1ccccc1)C1CCCCC1	inactive		inactive	inactive	inactive	inactive	inactive	inactive	inactive		inactive		inactive		inactive	7.57 µM (active)	4.78 µM (active)		5.36 µM (active)	
CCN(CC)CCC[C@H](C)Nc1ccnc2cc(Cl)ccc12	inactive	inactive	inactive	inactive	inactive	inactive	inactive	inactive				3.98 µM (active)				1.69 µM (active)	3.79 µM (active)	1.51 µM (active)	6.01 µM (active)	3.55 µM (active)
CN(C)CC[C@H](c1ccc(Br)cc1)c1ccccn1	inactive		inactive	inactive	inactive	inactive														
O=c1[nH]c(=O)n([C@@H]2C[C@H](O)[C@H](CO)O2)cc1I							2.45 µM (active)	inactive	inactive	inactive	inactive	inactive	inactive	inactive	inactive	inactive	inactive	inactive	inactive	inactive
CN[C@@H]1[C@H](O[C@@H]2O[C@H](CO)[C@@H](N)[C@H](O)[C@@H]2O)O[C@H]2C[C@@H](N)[C@@H](O[C@H]3[C@@H](O)[C@H](O)[C@H](N)C[C@@H]3N)O[C@H]2[C@H]1O							inactive			inactive	inactive	inactive	inactive	inactive	inactive	inactive	inactive	inactive	inactive	inactive
CC(C)COC[C@H](CN(Cc1ccccc1)c1ccccc1)N1CCCC1	inactive	inactive	inactive	inactive	inactive	inactive														
